PubChem BioAssay AID624330 (Southern Research Specialized Biocontainment Screening …, 2012)
Out of some 340,000 compounds screened, about 2,100 (0.62%) were called active.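 Rule for the calls: active = first-screen hits whose inhibition reached a set limit at any dose in the follow-up dose series; inconclusive = inhibition above the set first-screen limit but never retested; inactive = the rest.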 These entries were drawn from the full list. Results with a measured potency or affinity are listed apart.

molecular target: Rac GTPase-activating protein 1 (Homo sapiens) (UniProt Q9H0H5); test: MgcRacGAP GTPase-activating activity inhibitors, confirmation, biochemical, ADP Hunter fluorescence, primary and confirmatory (AID 624330); details: MgcRacGAP-stimulated Rac1 GTP hydrolysis, at 30 µM, active compounds read high, GST-tagged Rac1 F28L mutant substrate;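 note: fluorescence reports GDP produced by GAP-driven GTP hydrolysis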
Sequence (Q9H0H5 whole entry, looked up): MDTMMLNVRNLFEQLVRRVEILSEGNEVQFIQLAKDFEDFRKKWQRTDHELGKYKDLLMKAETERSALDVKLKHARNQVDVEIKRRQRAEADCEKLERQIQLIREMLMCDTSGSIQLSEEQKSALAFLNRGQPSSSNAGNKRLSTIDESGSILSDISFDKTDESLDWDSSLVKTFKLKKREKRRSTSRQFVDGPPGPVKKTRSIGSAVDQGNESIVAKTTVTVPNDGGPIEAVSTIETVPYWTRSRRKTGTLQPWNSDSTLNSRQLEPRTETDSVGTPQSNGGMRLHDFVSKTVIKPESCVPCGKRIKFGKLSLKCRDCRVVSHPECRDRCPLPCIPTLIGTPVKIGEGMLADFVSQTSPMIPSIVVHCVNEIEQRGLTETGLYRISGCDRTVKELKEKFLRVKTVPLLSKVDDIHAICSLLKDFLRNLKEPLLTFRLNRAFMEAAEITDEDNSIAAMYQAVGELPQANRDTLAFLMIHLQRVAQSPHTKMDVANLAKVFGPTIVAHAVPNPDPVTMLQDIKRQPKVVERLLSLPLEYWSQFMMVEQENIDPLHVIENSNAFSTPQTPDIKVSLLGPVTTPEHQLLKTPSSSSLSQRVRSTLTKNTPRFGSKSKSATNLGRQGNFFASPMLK

inhibition, inactive:
COC(=O)c1ccc(COC(=O)c2ccccc2OC)cc1 -1.87%
COc1ccc(C(=O)NNC(=O)c2ccccc2[N+](=O)[O-])cc1Br 2.78%
COc1ccc([C@H]2CC(=O)C=C(c3cccc(F)c3OC)C2)cc1 9.17%
Cc1ccc(C(=O)N2CCN(Cc3ccc4c(c3)OCO4)CC2)o1 3.03%
O=C(c1cccc(F)c1)N1CCN(c2ccc([N+](=O)[O-])c(N3CCOCC3)c2)CC1 9.81%
CN1C(=O)CSC1=S 6.82%
O=c1[nH]nc(CNc2cccc(C(F)(F)F)c2)c2ccccc12 7.15%
COc1ccc(OC)c(C(c2c(C)[nH][nH]c2=O)c2c(C)[nH][nH]c2=O)c1 12.8%
O=c1c(Cl)c(N2CCN(c3ccc(F)cc3)CC2)cnn1C12CC3CC(CC(C3)C1)C2 -5.26%
N#Cc1nnn2c1nc(N)c1c(F)cccc12 2.66%
Cc1ccc(S(=O)(=O)N(CC(=O)N2CCOCC2)c2ccccc2F)cc1 2.11%
COc1ccc(-c2nc3ccccc3s2)cc1NC(C)=O -7.89%
Oc1cccc(-c2nc3ccccc3s2)c1 8.24%
Oc1ccc(-c2nc3ccccc3s2)cc1 15.1%
COc1ccc(-c2nc3ccccc3s2)cc1O 11.7%
Cc1ccc(OCC(=O)N(Cc2cccc(F)c2)C2CCS(=O)(=O)C2)cc1 (centres undefined) 8.85%
O=C(Nc1ccccc1SC(=O)c1ccccc1)c1ccccc1 18.6%
COc1ccc(C(=O)Sc2nncc3ccccc23)cc1 -1.75%
CCc1nc2ccccc2c(C(=O)OCC(=O)N(C)Cc2ccccc2)c1C 3.21%
CCN(CC)CCNC(=O)c1ccc(NC(=O)c2ccc3c(c2)CCC3)cc1 3.69%
CCN(CC(=O)Nc1ccc(NC(C)=O)cc1)CC(=O)Nc1cc(C)on1 5.22%
CSCC(=O)Nc1cc(C)on1 -9.86%
CCCCN(C)CCC(=O)Nc1ccc2c(c1)CCC2 6%
O=C(NCc1ccccn1)Nc1cccc(F)c1 7.66%
C=CCN(CC=C)c1ncnc2[nH]ncc12 0.33%
COc1cc(C)c(S(=O)(=O)Nc2ccccc2F)cc1C 0.77%
CCn1nc(C(=O)NCc2nnc3ccccn23)c2ccccc2c1=O 2.43%
CCOC(=O)C1CN(S(=O)(=O)c2ccc(OC)cc2)c2cc(S(=O)(=O)CC)ccc2O1 (centres undefined) -8.53%
CC1=NN(C(N)=S)C(=O)C1N=Nc1ccc(Cl)cc1 (centres undefined) 13.3%
CC1=NN(C(N)=S)C(=O)C1N=Nc1ccc(Br)cc1 (centres undefined) 12.4%
CCC(C)NC(=O)CS(=O)Cc1nc(-c2cccc(C)c2)oc1C (centres undefined) 2.8%
CCn1cc(C(=O)N2CCN(c3ccccn3)CC2)c2cc(OC)c(OC)cc2c1=O -4.67%
CC1=C(C(N)=O)C(c2ccc(Cl)c(Cl)c2)n2ncnc2N1 (centres undefined) 3.56%
Cn1c(N2CCOCC2)c(C=O)c2ccccc21 8.54%
CN1CCN(c2c(/C=N/O)c3ccccc3n2C)CC1 28.5%
O=C(Nc1ccc(C(=O)O)cc1)/C(=C\c1ccco1)NC(=O)c1ccc(Br)cc1 18.2%
COc1ccc2c3c(cccc13)OC2=O 5.25%
COc1ccc2c3c(cccc13)C(=O)N(O)C2=O 1.13%
COc1ccc(CCNC(=O)c2nnc(Cc3c(F)cccc3Cl)o2)cc1OC 3.35%
O=C1N[C@H](Cc2ccccc2)CO1 3.86%
O=C1OC(Cc2ccccc2)C(c2ccccc2)C1=O (centres undefined) 3.8%
COc1ccc(Br)cc1C(=O)Nc1cccc(-c2nnc(-c3ccco3)o2)c1 -5.03%
COc1ccc(NC(=O)c2ccc(OC(F)F)cc2)cc1Cl -1.44%
O=C(O)c1cc(N/N=C/c2c[nH]c3ccccc23)ccc1Cl 23.8%
COc1ccc(C(=O)N/N=C/c2c[nH]c3ccccc23)cc1 16.4%
COc1ccc2c(/C=N/NS(=O)(=O)c3ccc(C)cc3)c[nH]c2c1 11.2%
O=C(O)c1ccc(S(=O)(=O)NN=Cc2c[nH]c3ccccc23)cc1 14.2%
COc1ccc(S(=O)(=O)N2CCCCC2)cc1NC(=O)CCc1cc(OC)c(OC)c(OC)c1 2.57%
O=C(COC(=O)Cc1c(Cl)cccc1Cl)Nc1ccccc1-c1ccccc1 1.56%
O=C(O)C1CC(c2ccccc2)=Nc2ccccc2S1 (centres undefined) 6.83%
CC1(C)CC(=O)C(Sc2ccccc2)=C(O)C1 -4.47%
CCOC(=O)Nc1ccc2c(c1)nc1n2CCN(CCOC)C1 8.24%
NS(=O)(=O)c1ccc(NC(=O)CSc2nc3c(c(=O)[nH]2)CCCC3)cc1 6.37%
CCN(CC(=O)NCc1ccc(F)cc1)C(=O)CN1CCN(c2ccccc2OC)CC1 2.73%
COc1ccc(CNC(=O)CN2CCN(c3ccc(F)cc3)CC2)cc1 6.2%
CCOc1ccccc1NC(=O)Cn1cnc2c(cnn2-c2ccc(C)c(C)c2)c1=O 9.09%
CC[C@@]1(C(=O)OC)N[C@H](CN(C)C(=O)c2ccc(F)cc2)[C@@H]2C(=O)N(Cc3ccccc3)C(=O)[C@@H]21 1.15%
CC(C)Cc1nnc(NC(=O)CCC(=O)NCCc2ccc(Cl)cc2)s1 4.94%
C[C@]12CC[C@@H]3c4ccc(O)cc4CC[C@H]3[C@@H]1CCC2=O 9.39%
CC12CCC3c4ccc(O)cc4CCC3C1CCC2=O (centres undefined) 5.82%
CC(O)Cn1c(N2CCCC2)nc2c1c(=O)[nH]c(=O)n2C (centres undefined) 4.91%
Cc1ccc2nc(C3CCCCC3)[nH]c2c1 9.42%
Cc1nc2ccc(-c3nc4ccccc4[nH]3)cc2[nH]1 22.2%
Clc1ccc(-c2nc3ccncc3[nH]2)cc1 -13.9%
c1cncc(-c2nc3ccccc3[nH]2)c1 3.11%
c1cncc(-c2nc3cc4ccccc4cc3[nH]2)c1 21.6%
O=[N+]([O-])c1ccc2nc(C3CCCCC3)[nH]c2c1 6.17%
O=[N+]([O-])c1ccc2nc(-c3ccc(Cl)cc3)[nH]c2c1 9.26%
Cc1nc2ccc(-c3nc4cc(N)ccc4o3)cc2[nH]1 4.01%
C=CCNC(=S)NNC(=O)c1ccc2c(c1)OCO2 4.79%
CC(NC(=O)C(=O)N1CCOCC1)C(c1cccs1)N1CCN(c2ccccc2)CC1 (centres undefined) 11%
CC1CCCN(C(=O)C2CCN(S(=O)(=O)c3ccc4c(c3)CC(C)N4C(=O)C3CC3)CC2)C1 (centres undefined) -0.15%
COc1ccc(CNC(=O)C(NS(=O)(=O)c2ccc3c(c2)CCCN3C(C)=O)C(C)C)cc1 (centres undefined) 6.24%
COc1cccc(CNC(=O)CCS(=O)(=O)c2ccc3c(c2)NC(=O)CS3)c1 6.72%
O=C1c2ccccc2NC(c2ccccn2)N1c1ccccc1F (centres undefined) 6.7%
O=C(NC1CCCCC1)c1cc(S(=O)(=O)N2CCCC2)ccc1Cl 9.3%
CCOC(=O)COc1nc(OC)nc(N2CCOCC2)n1 13%
Nc1ccc2nc(C(F)(F)F)[nH]c2c1 7.12%
Nc1cccc(-c2nc3ccccc3[nH]2)c1 8.22%
Nc1ccc2nc(-c3cccc(-c4nc5ccc(N)cc5[nH]4)c3)[nH]c2c1 25.9%
Nc1ccc(-c2nc3ccccc3[nH]2)cc1 8.27%
O=C(OCC(=O)N1CCN(C(=O)c2ccco2)CC1)c1sc2cc(F)ccc2c1Cl 3.78%
COC(=O)c1ccc(C(=O)OC)c(NC(=O)CN(C)Cc2cccc(Cl)c2Cl)c1 5.99%
Cc1nc2cc3nc(C)sc3cc2s1 10.8%
O=C(CCc1ccc(O)cc1)NN=Cc1ccc2c(c1)OCO2 28.7%
COc1ccc(CCC(=O)N/N=C/c2ccc3c(c2)OCO3)cc1 4.06%
O=C(Cc1ccc(Cl)cc1)N/N=C/c1cccc(O)c1 -4.31%
O=C(Cc1ccc(Cl)cc1)N/N=C/c1ccccc1 3.03%
O=C(CCC(=O)OCc1ccc([N+](=O)[O-])cc1)Nc1ccc(F)cc1 4.88%
O=C(CC(c1ccccc1)c1ccccc1O)NCCN1CCOCC1 (centres undefined) -6.2%
Nc1ccccc1-n1c(=O)n(Cc2ccccc2F)c(=O)c2[nH]cnc21 3.12%
C=CCn1c(SCc2cc(=O)n3cc(C)ccc3n2)nnc1-c1cccc(C)c1 8.24%
CSCC[C@H](NC(=O)OC(C)(C)C)C(=O)N1CCC(C(=O)NCC(=O)Nc2ccc(C)cc2)CC1 -4.04%
COCCNC(=O)c1ccc(-c2csc(C)n2)cc1 3.59%
C[C@@H]1CN([C@H](C)CO)C(=O)c2cc(Br)cnc2O[C@@H]1CN(C)C(=O)C1CCOCC1 8.56%
CNc1nnc(-c2ccncc2)s1 6.68%
CNc1nnc(-c2cccc(N(C)C)c2)s1 4.36%
Cc1cc(OCC(=O)NCC2CCC(C(=O)O)CC2)c2c(C)c(Cc3ccccc3)c(=O)oc2c1 (centres undefined) 1.13%
CCCc1cc(=O)[nH]c(SCC(=O)NC)n1 2.55%
